Experimental data from PubChem BioAssay (EPA / NIEHS).
Activity calls are given as the source filed them. The calls were made as follows: active = hit-call score of the fitted dose curve at least 0.9, where 1 is the maximum; inactive = score below 0.9.

How the values were obtained:
CD40, CD40 (gene 958) = assay: BSK_SAg_CD40: BioMAP Diversity Plus: SAg Assay for CD40 Biomarker Activity (AID 2283088); settings: primary human HUVEC with PBMC; actives raise or lower the signal
Outline: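 HUVEC/PBMC co-culture, 24 h post-dose; CD40 by ELISA, fluorescence intensity; bidirectional fit vs DMSO negative control.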

CD69, CD69 (gene 969) = assay: BSK_SAg_CD69: BioMAP Diversity Plus: SAg Assay for CD69 Biomarker Activity (AID 2283089); settings: primary human HUVEC with PBMC; actives raise or lower the signal;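 as to AC50: cell surface CD69 protein quantified by ELISA with fluorescence detection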
Outline: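 Endothelial/PBMC co-culture; chemical added; 24 h incubation; CD69 ELISA with fluorescence detection; bidirectional fit vs DMSO.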

[1] = read-out: Monocyte Chemoattractant Protein-1 (MCP1), CCL2 (gene 6347); assay: BSK_SAg_MCP1: BioMAP Diversity Plus: SAg Assay for Monocyte Chemoattractant Protein-1 (MCP1) Biomarker Activity (AID 2283090); settings: primary human HUVEC with PBMC; actives raise or lower the signal
Outline: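 MCP-1 levels in the endothelial–PBMC SAg co-culture were quantified by ELISA at 24 h post-dosing; both increases and decreases versus DMSO scored. Cytotoxicity monitored by SRB total protein in parallel cultures.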

[2] = read-out: E-selectin (Homo sapiens) (UniProt P16581); assay: BSK_SAg_Eselectin: BioMAP Diversity Plus: SAg Assay for Eselectin Biomarker Activity (AID 2283091); settings: primary human HUVEC with PBMC; actives raise or lower the signal
Outline: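 E-selectin ELISA readout at 24 h post-dosing in human umbilical vein endothelial cell/PBMC co-culture; gain or loss of signal fitted relative to DMSO baseline.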

[3] = read-out: Monokine induced gamma interferon (MIG), CXCL9 (gene 4283); assay: BSK_SAg_MIG: BioMAP Diversity Plus: SAg Assay for Monokine induced gamma interferon (MIG) Biomarker Activity (AID 2283092); settings: primary human HUVEC with PBMC; actives raise or lower the signal
Outline: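 Measures CXCL9 protein by ELISA in a human vascular primary-cell co-culture (umbilical vein endothelium with PBMC) 24 h after chemical addition. Activity is scored up or down from the DMSO control.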

[4] = BSK_SAg_PBMCCytotoxicity: PBMC Cytotoxicity Assessment in the BioMAP Diversity Plus: SAg Assay (AID 2283093); settings: primary human HUVEC with PBMC;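 also: PBMC viability measured as Alamar Blue reduction fluorescence at 546/580 nm; fitted both ways against DMSO so a hit may be loss or gain of signal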;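 as to AC50: PBMC superantigen activated with SEB plus TSST-1 one hour after compound addition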
Outline: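 Human umbilical vein endothelial cells co-cultured with PBMC; PBMC (75,000/well) pre-treated with compound 1 h, then activated with SEB and TSST-1 (20 ng/mL final each) for 90 h. Alamar Blue added 6 h, fluorescence 546/580 nm; bidirectional fit versus DMSO.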

[5] = read-out: Interleukin-8 (IL8), CXCL8 (gene 3576); assay: BSK_SAg_IL8: BioMAP Diversity Plus: SAg Assay for Interleukin-8 (IL8) Biomarker Activity (AID 2283094); settings: primary human HUVEC with PBMC; actives raise or lower the signal
Outline: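 ELISA read-out of IL-8 in a primary human vascular co-culture (umbilical vein endothelium plus PBMC), taken 24 h after compound addition. Values derive from bidirectional fits against DMSO negative controls.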

[6] = BSK_SAg_Proliferation: Cell Proliferation Assessment in the BioMAP Diversity Plus: SAg Assay (AID 2283095); settings: primary human HUVEC with PBMC;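 also: relative cell number as total protein by SRB absorbance in sub-confluent culture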
Outline: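 Cells (endothelium plus PBMC, human primary) were dosed with chemical, cultured 96 h, fixed in 10% TCA and stained with 0.1% SRB. Absorbance at 560 nm gave relative protein, fitted bidirectionally relative to DMSO.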

[7] = BSK_SAg_SRB: Viability Assessment in the BioMAP Diversity Plus: SAg Assay (AID 2283096); settings: primary human HUVEC with PBMC;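 also: cells read one day after compound addition; hits may be either gain or loss of signal compared with DMSO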
Outline: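 Endothelial/PBMC primary human co-culture; compound 24 h; fix 10% TCA, stain 0.1% SRB, A560; protein content as cytotoxicity proxy; bidirectional curve fit, DMSO = baseline.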

Measured: AC50

Sequence of E-selectin (Homo sapiens) (P16581 whole entry, looked up): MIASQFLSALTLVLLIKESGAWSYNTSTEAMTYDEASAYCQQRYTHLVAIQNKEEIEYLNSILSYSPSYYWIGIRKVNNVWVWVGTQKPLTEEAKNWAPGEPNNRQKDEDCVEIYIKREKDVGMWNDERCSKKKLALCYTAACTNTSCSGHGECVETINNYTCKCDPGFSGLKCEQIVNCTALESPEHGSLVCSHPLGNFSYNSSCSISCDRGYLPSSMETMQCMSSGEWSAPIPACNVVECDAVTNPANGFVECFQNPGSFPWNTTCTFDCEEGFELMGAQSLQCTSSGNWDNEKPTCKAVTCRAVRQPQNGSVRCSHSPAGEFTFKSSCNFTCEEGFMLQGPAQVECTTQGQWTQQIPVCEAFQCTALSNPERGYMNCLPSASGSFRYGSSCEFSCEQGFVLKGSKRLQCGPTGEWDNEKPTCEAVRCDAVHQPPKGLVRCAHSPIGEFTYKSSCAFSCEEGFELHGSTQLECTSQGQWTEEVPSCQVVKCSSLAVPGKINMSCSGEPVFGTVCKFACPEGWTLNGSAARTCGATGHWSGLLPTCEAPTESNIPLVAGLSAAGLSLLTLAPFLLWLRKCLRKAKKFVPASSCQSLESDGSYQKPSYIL

CCOc1nc(F)cc2nc(S(=O)(=O)Nc3c(Cl)cccc3Cl)nn12
inactive: all assays above

Nc1c(Cl)c(F)nc(OCC(=O)O)c1Cl
inactive: all assays above

CS(=O)(=O)c1cc(C(F)(F)F)ccc1C(=O)c1cnoc1C1CC1
inactive: all assays above

CC(C)N1C(=O)c2ccccc2NS1(=O)=O
inactive: all assays above

CNC(=O)N(C)c1nnc(C(C)(C)C)s1
inactive: all assays above

CC1(C)CON(Cc2ccccc2Cl)C1=O
inactive: all assays above

Cc1nc(N(C)C)nc(OC(=O)N(C)C)c1C
inactive: all assays above

CCNC(=O)NC(=O)C(C#N)=NOC
inactive: all assays above

COC(=O)NC(=S)Nc1ccccc1NC(=S)NC(=O)OC
active: [2] 15.1 µM | [4] 14 µM | [5] 25.1 µM | [6] 19.2 µM
inactive: all other assays above

O=C(Nc1ccccc1-c1ccc(Cl)cc1)c1cccnc1Cl
inactive: all assays above

COP(=O)(OC)O/C(C)=C/C(=O)N(C)C
inactive: all assays above

Clc1cccc(C(Cl)(Cl)Cl)n1
inactive: all assays above

CCCC(=NOCC)C1=C(O)CC(CC(C)SCC)CC1=O (stereo not given)
inactive: all assays above

COc1cc(OC)nc(NC(=O)NS(=O)(=O)c2ncccc2OCC(F)(F)F)n1
inactive: all assays above

CCSC(=O)N1CCCCCC1
inactive: all assays above

Cn1c(-c2ccccc2)cc(-c2ccccc2)[n+]1C
active: CD40, CD40 (gene 958) 7.51 µM | CD69, CD69 (gene 969) 2.99 µM | [1] 5.52 µM | [2] 4.84 µM | [4] 3.97 µM | [5] 4.04 µM | [6] 3.16 µM
inactive: [3] | [7]

Cc1cc(C)nc(Nc2ccccc2)n1
active: [2] 20 µM | [4] 7.57 µM | [5] 13.8 µM
inactive: all other assays above

O=P(O)(O)CCCl
inactive: all assays above

Clc1nc(Cl)nc(Nc2ccccc2Cl)n1
inactive: all assays above

COc1cc(Cl)c(OC)cc1Cl
inactive: all assays above
